Assay results published in ChEMBL document CHEMBL3988442, “University of Dundee, Small-Polar-MMV Screening Library” (2021).
The campaign covered roughly 38,000 compounds. About 1,200 (3.2%) showed an effect of 50% or more. The median lay at about -58%. The sample holds strong results, similar compounds and a random draw of the others, so the mix is not that of the screen.

system: Plasmodium falciparum; assay: Calibr Malaria Delayed Death Assay SOP; type: functional, organism-based; set-up: scale not given: in the data most compounds retested in dose-response had high values; details: concentration 4.99e-06 (unit not given; other assays of the set use mol/L)

| Compound | Percent Effect [%] |
| --- | --- |
| Cc1nc(CCNC(=O)NCC(c2ccco2)N(C)C)cs1 (stereo not given) | -71.79 |
| CC(=O)N1CCc2nc(N(C)C)nc(NCCc3ccccc3)c2CC1 | -47.75 |
| O=C(NC[C@H]1OC[C@@H]2CCN(Cc3ccco3)C[C@@H]21)c1ccsc1.O=C(O)C(F)(F)F | -100.7 |
| COc1cc(C)ccc1OCCC(=O)N1CCC(N2CC=CC2)C1 (stereo not given) | -87.08 |
| CC(C)n1ncc2c1NC(=O)CC21C(=O)Nc2c(Cl)cc(Br)cc21 (stereo not given) | -58.13 |
| CCN(CC)CCNC(=O)c1ccc(-n2ccc3ccccc32)s1 | 90.12 |
| Cc1ccc(N2CCCC(c3[nH]ncc3-c3ccccc3)C2)nn1 (stereo not given) | 25.38 |
| c1ccc2[nH]c(C3CCN(Cc4nnc(C5CC5)o4)CC3)cc2c1 | -66.02 |
| c1ccc2c(c1)CCN(c1nc(-c3ccncc3)nc3c1CCNC3)C2 | 59.82 |
| CCN(CC)[C@H]1COC[C@@H]2CN(Cc3cnn(C)c3)C[C@@H]21 | -7.149 |
| COCC(=O)N1CCC2(COCc3c(C)nc(N(C)C)nc32)C1 (stereo not given) | -113.3 |
| c1cnn(CCNCc2cnc(N3CCOCC3)nc2)c1 | -160.5 |
| O=C(Cc1ccn[nH]1)N1CCc2cc(Br)sc2C1 | -31.09 |
| C=Cn1ncc(CN2C[C@@H]3C[C@@H](O)CN3C[C@H]2Cc2ccccc2)c1C | 32.93 |
| Cc1noc(Cl)c1CCC(=O)N1CCN(c2cnccn2)CC1 | -135.5 |
| O=c1ccc(-c2cccs2)nn1CN1CCc2ccccc2C1 | -135 |
| NC(=O)c1ccc(CN2CCCC(N3CCCCCC3)C2)cc1 (stereo not given) | -140 |
| COc1c(CNC2CCCc3ccccc32)c(C(C)C)nn1C (stereo not given) | 63.84 |
| Cc1nc2ccnn2c(C)c1CCC(=O)N1CCSCC1 | -118.8 |
| Fc1ccc(Oc2ccc(CNCC3CNc4ccnn4C3)cn2)cc1 (stereo not given) | -107.9 |
| COCCn1cc(CC(=O)Nc2nc[nH]n2)c2ccccc21 | -106.6 |
| CN(C)S(=O)(=O)N1CC[C@]2(O)CCN(Cc3cccc(C#N)c3)C[C@@H]2C1 | -65.92 |
| O=C(CN1CCCC1Cn1cncn1)Nc1ccnn1C1CCCC1 (stereo not given) | -46.57 |
| CCc1nnc2n1CCN(C(=O)C1CCC(n3cccc3)CC1)C2 (stereo not given) | -12.54 |
| NC(c1ccccc1)c1ccc(OC(F)F)cc1 (stereo not given) | 9.975 |
| O=C(c1ccoc1)N1CCC(Nc2cccnn2)CC1 | -103.3 |
| CN1CCN(C2CCN(CCOc3ccccc3F)CC2)C1=O | -15.81 |
| CN(C)CCOCC1CN(Cc2cccs2)Cc2ccnn2C1.O=C(O)C(F)(F)F.O=C(O)C(F)(F)F.O=C(O)C(F)(F)F (stereo not given) | 62.34 |
| CN1CCC(N(Cc2ccco2)S(=O)(=O)c2cc(Br)ccc2Br)CC1 | 75.01 |
| CC(C)NC(=O)CN1CCCNCC1 | -82.69 |
